Reference: PubChem BioAssay (EPA / NIEHS)
Records with an inconclusive call do not appear. The source holds several records for some structures; these can differ, active in one and inactive in another. The source made the active and inactive calls. The calls were made as follows, unless noted: active = hit-call score of the fitted dose curve at least 0.9, where 1 is the maximum; inactive = score below 0.9.

Assays:
[1] = molecular target: human Retinoid X Receptor beta (RXRb), RXRB (gene 6257) (UniProt P28702); assay: ATG_RXRb_TRANS: Attagene TRANS-FACTORIAL HepG2 Assay for human Retinoid X Receptor beta (RXRb) (AID 2283013; active = hit-call score of the fitted dose curve at least 0.9, where 1 is the maximum)
Outline: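 HepG2 cells transiently transfected with multiplexed reporter units driven by GAL4-UAS and exogenous chimeric NR-Gal4 proteins; treated 24 h. Reporter mRNA measured by RT-PCR, 6-FAM labelling and capillary electrophoresis; gain-of-signal fitted versus DMSO baseline.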

[2] = read-out: E-selectin (Homo sapiens) (UniProt P16581); assay: BSK_3C_Eselectin: BioMAP Diversity Plus: 3C Assay for Eselectin Biomarker Activity (AID 2283015); settings: primary human endothelial cells (HUVEC); actives raise or lower the signal
Outline: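 HUVEC, 3C stimulation; compound exposure 24 h; E-selectin by ELISA; gain- or loss-of-signal fitted bidirectionally vs DMSO baseline.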

[3] = read-out: Interleukin-1 alpha (IL1a), IL1A (gene 3552); assay: BSK_BE3C_IL1a: BioMAP Diversity Plus: BE3C Assay for Interleukin-1 alpha (IL1a) Biomarker Activity (AID 2283016); settings: primary human bronchial epithelial cells; actives raise or lower the signal
Outline: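 Human primary bronchial epithelial cells (BE3C system) were dosed with compound and IL-1a measured by ELISA 24 h later. Activity was fitted bidirectionally against DMSO baseline; cytotoxicity was tracked in parallel cultures by SRB total-protein staining.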

[4] = read-out: Monocyte Chemoattractant Protein-1 (MCP1), CCL2 (gene 6347); assay: BSK_3C_MCP1: BioMAP Diversity Plus: 3C Assay for Monocyte Chemoattractant Protein-1 (MCP1) Biomarker Activity (AID 2283017); settings: primary human endothelial cells (HUVEC); actives raise or lower the signal
Outline: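 HUVEC, 3C system; 24 h chemical exposure; MCP-1 by ELISA; bidirectional curve fit vs DMSO baseline.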

[5] = read-out: Monocyte Chemoattractant Protein-1 (MCP1), CCL2 (gene 6347); assay: BSK_4H_MCP1: BioMAP Diversity Plus: 4H Assay for Monocyte Chemoattractant Protein-1 (MCP1) Biomarker Activity (AID 2283018); settings: primary human endothelial cells (HUVEC); actives raise or lower the signal
Outline: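 Human umbilical vein endothelial cells (4H system) dosed with chemical; MCP-1 measured by ELISA 24 h after dosing. Bidirectional curve fitting against DMSO negative control as baseline; parallel SRB total-protein staining tracks overt cytotoxicity.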

[6] = read-out: Human Leukocyte Antigen - DR isotype (HLADR), HLA-DRA (gene 3122); assay: BSK_3C_HLADR: BioMAP Diversity Plus: 3C Assay for Human Leukocyte Antigen - DR isotype (HLADR) Biomarker Activity (AID 2283019); settings: primary human endothelial cells (HUVEC); actives raise or lower the signal
Outline: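 HUVEC, 3C stimulation, 24 h post-dose; HLA-DR by ELISA; bidirectional curve fit vs DMSO baseline; gain or loss of signal scored.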

[7] = read-out: Interleukin-8 (IL8), CXCL8 (gene 3576); assay: BSK_3C_IL8: BioMAP Diversity Plus: 3C Assay for Interleukin-8 (IL8) Biomarker Activity (AID 2283020); settings: primary human endothelial cells (HUVEC); actives raise or lower the signal
Outline: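 Primary human umbilical vein endothelial cells (3C system) were exposed to test chemical for 24 h, then IL-8 was quantified by ELISA. Responses were fitted bidirectionally against DMSO vehicle as baseline.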

[8] = read-out: Monokine induced gamma interferon (MIG), CXCL9 (gene 4283); assay: BSK_3C_MIG: BioMAP Diversity Plus: 3C Assay for Monokine induced gamma interferon (MIG) Biomarker Activity (AID 2283021); settings: primary human endothelial cells (HUVEC); actives raise or lower the signal
Outline: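 Primary human umbilical vein endothelial cells in the 3C system were exposed to chemical for 24 h, after which MIG was quantified by ELISA. Activity was fitted bidirectionally against DMSO as negative control and baseline.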

[9] = molecular target: human Vitamin D Receptor (VDR), VDR (gene 7421) (UniProt P11473); assay: ATG_VDR_TRANS: Attagene TRANS-FACTORIAL HepG2 Assay for human Vitamin D Receptor (VDR) (AID 2283022; active = hit-call score of the fitted dose curve at least 0.9, where 1 is the maximum)
Outline: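 RT-PCR/capillary electrophoresis read-out of reporter mRNA induction in transiently transfected HepG2; 24 h dosing; chimeric NR-Gal4 (TRANS format); gain-of-signal fit against DMSO baseline.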

[10] = BSK_3C_SRB: Viability Assessment in the BioMAP Diversity Plus: 3C Assay (AID 2283023); settings: primary human endothelial cells (HUVEC);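 also: cells read 24 h after compound dosing; fitted both ways against DMSO so a hit may be signal rise or drop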
Outline: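 HUVEC, 24 h post-dose; 10% TCA fix, 0.1% SRB stain, A560 nm. Bidirectional curve fit vs DMSO negative control.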

[11] = read-out: Matrix Metallopeptidase 1 (MMP1), MMP1 (gene 4312); assay: BSK_BE3C_MMP1: BioMAP Diversity Plus: BE3C Assay for Matrix Metallopeptidase 1 (MMP1) Biomarker Activity (AID 2283024); settings: primary human bronchial epithelial cells; actives raise or lower the signal
Outline: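 Primary human bronchial epithelial cells were dosed with test chemicals, and MMP1 levels were measured by ELISA 24 h later. Data were fitted bidirectionally against DMSO as the negative control and activity baseline.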

[12] = BSK_3C_Vis: BioMAP Diversity Plus: 3C Assay for Morphology Visualization (AID 2283025); settings: primary human endothelial cells (HUVEC);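 also: fitted both ways so gain or loss versus DMSO counts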
Outline: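 Human umbilical vein endothelial cells in the 3C system were imaged by light microscopy 24 h after chemical dosing to record cell morphology. Activity was fitted bidirectionally against DMSO as negative control and baseline; the endpoint serves as a background control.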

[13] = read-out: Pselectin, SELP (gene 6403); assay: BSK_4H_Pselectin: BioMAP Diversity Plus: 4H Assay for Pselectin Biomarker Activity (AID 2283026); settings: primary human endothelial cells (HUVEC); actives raise or lower the signal
Outline: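 Primary human umbilical vein endothelial cells were exposed to test chemical for 24 h, then cell-surface P-selectin was quantified by ELISA. Activity was fitted bidirectionally against DMSO as negative control and baseline.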

[14] = BSK_4H_SRB: Viability Assessment in the BioMAP Diversity Plus: 4H Assay (AID 2283027); settings: primary human endothelial cells (HUVEC);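 also: cells exposed to compound for 24 h before staining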;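 as to AC50: curves fitted both ways versus DMSO so AC50 may be loss or gain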
Outline: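 Human umbilical vein endothelial cells were dosed with chemical and, after 24 h, fixed with 10% TCA, stained with 0.1% sulforhodamine B, and read at 560 nm to give total protein as a cytotoxicity measure. Bidirectional fitting relative to DMSO control.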

[15] = BSK_BE3C_SRB: Viability Assessment in the BioMAP Diversity Plus: BE3C Assay (AID 2283028); settings: primary human bronchial epithelial cells
Outline: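 Primary human bronchial epithelium; chemical dosing, 24 h; 10% TCA fix, 0.1% SRB stain, A560; bidirectional fit vs DMSO baseline.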

[16] = read-out: Thrombomodulin, THBD (gene 7056); assay: BSK_3C_Thrombomodulin: BioMAP Diversity Plus: 3C Assay for Thrombomodulin Biomarker Activity (AID 2283029); settings: primary human endothelial cells (HUVEC); actives raise or lower the signal
Outline: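 Primary human umbilical vein endothelial cells (3C system) were exposed to chemical for 24 h, then thrombomodulin levels were measured by ELISA. Activity was fitted bidirectionally against the DMSO negative control as baseline.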

[17] = read-out: Urokinase-type plasminogen activator receptor (uPAR), PLAUR (gene 5329); assay: BSK_4H_uPAR: BioMAP Diversity Plus: 4H Assay for Urokinase-type plasminogen activator receptor (uPAR) Biomarker Activity (AID 2283030); settings: primary human endothelial cells (HUVEC); actives raise or lower the signal
Outline: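 HUVEC, 24 h post-dose; uPAR by ELISA; bidirectional fit vs DMSO baseline.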

[18] = read-out: Vascular endothelial growth factor receptor 2 (Homo sapiens) (UniProt P35968); assay: BSK_4H_VEGFRII: BioMAP Diversity Plus: 4H Assay for Vascular endothelial growth factor receptor 2 (VEGFR2) Biomarker Activity (AID 2283031); settings: primary human endothelial cells (HUVEC); actives raise or lower the signal
Outline: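 HUVEC (human primary), 4H system; 24 h post-dose; VEGFRII by ELISA; bidirectional curve fit vs DMSO baseline; gain or loss of signal scored.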

[19] = read-out: Human Leukocyte Antigen - DR isotype (HLADR), HLA-DRA (gene 3122); assay: BSK_BE3C_HLADR: BioMAP Diversity Plus: BE3C Assay for Human Leukocyte Antigen - DR isotype (HLADR) Biomarker Activity (AID 2283032); settings: primary human bronchial epithelial cells; actives raise or lower the signal
Outline: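 Human primary bronchial epithelial cells in the BE3C system were exposed to chemicals for 24 h, after which HLA-DR levels were quantified by ELISA. Activity was fitted bidirectionally, gain or loss of signal, against DMSO as negative control and baseline.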

[20] = molecular target: human Thyroid Receptor alpha (THRa1), THRA (gene 7067) (UniProt P10827); assay: ATG_THRa1_TRANS: Attagene TRANS-FACTORIAL HepG2 Assay for human Thyroid Receptor alpha (THRa1) (AID 2283014; active = hit-call score of the fitted dose curve at least 0.9, where 1 is the maximum)
Outline: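 Transient HepG2 transfection, NR-Gal4 chimera driving GAL4-UAS reporters; 24 h compound exposure; total RNA, oligo(dT) RT, PCR, fluorescent primer extension, capillary electrophoresis. Upward direction vs DMSO control.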

Measured: AC50

human Retinoid X Receptor beta (RXRb), RXRB (gene 6257), sequence (P28702 whole entry, looked up, the tested form may be a part): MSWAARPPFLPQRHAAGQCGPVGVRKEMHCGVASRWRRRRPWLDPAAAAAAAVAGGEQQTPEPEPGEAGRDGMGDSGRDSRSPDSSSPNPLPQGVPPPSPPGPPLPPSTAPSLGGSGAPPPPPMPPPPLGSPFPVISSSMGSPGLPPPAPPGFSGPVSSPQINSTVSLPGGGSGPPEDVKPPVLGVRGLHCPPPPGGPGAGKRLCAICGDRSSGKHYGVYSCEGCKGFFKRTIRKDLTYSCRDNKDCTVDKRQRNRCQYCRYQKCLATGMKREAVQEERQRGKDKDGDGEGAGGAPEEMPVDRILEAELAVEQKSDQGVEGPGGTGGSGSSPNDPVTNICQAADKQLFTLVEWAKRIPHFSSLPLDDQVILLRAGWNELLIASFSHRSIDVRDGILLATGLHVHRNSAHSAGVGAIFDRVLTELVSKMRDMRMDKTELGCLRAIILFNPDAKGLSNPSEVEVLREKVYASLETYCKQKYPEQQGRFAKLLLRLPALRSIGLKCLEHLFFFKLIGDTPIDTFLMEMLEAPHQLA
human Vitamin D Receptor (VDR), VDR (gene 7421), sequence (P11473 whole entry, looked up, the tested form may be a part): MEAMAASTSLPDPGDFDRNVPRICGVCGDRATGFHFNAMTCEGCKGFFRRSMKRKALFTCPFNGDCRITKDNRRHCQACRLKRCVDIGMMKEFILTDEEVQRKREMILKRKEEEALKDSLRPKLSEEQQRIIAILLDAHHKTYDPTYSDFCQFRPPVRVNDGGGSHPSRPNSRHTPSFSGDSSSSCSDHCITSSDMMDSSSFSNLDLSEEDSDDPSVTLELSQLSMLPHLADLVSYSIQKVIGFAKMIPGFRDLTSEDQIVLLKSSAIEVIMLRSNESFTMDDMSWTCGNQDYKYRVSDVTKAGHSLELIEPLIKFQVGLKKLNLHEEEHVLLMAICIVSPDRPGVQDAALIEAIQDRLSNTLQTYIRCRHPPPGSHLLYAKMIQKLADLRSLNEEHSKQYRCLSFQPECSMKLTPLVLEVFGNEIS
E-selectin (Homo sapiens), sequence (P16581 whole entry, looked up): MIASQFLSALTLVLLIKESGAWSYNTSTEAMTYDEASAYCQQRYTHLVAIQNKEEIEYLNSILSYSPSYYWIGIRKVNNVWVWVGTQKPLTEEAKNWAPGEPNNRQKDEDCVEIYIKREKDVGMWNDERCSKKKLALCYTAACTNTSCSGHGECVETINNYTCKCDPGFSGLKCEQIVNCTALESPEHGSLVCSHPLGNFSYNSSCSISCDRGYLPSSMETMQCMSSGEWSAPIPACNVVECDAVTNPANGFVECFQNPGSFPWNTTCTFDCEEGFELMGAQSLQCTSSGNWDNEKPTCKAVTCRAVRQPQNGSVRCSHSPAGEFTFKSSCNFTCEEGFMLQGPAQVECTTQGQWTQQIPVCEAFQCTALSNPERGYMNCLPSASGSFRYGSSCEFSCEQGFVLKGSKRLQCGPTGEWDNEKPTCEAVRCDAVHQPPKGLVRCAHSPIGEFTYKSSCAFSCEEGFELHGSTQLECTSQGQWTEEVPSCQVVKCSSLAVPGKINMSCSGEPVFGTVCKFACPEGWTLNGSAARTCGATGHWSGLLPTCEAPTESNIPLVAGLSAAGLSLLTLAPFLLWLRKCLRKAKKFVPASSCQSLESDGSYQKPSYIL
human Thyroid Receptor alpha (THRa1), THRA (gene 7067), sequence (P10827 whole entry, looked up, the tested form may be a part): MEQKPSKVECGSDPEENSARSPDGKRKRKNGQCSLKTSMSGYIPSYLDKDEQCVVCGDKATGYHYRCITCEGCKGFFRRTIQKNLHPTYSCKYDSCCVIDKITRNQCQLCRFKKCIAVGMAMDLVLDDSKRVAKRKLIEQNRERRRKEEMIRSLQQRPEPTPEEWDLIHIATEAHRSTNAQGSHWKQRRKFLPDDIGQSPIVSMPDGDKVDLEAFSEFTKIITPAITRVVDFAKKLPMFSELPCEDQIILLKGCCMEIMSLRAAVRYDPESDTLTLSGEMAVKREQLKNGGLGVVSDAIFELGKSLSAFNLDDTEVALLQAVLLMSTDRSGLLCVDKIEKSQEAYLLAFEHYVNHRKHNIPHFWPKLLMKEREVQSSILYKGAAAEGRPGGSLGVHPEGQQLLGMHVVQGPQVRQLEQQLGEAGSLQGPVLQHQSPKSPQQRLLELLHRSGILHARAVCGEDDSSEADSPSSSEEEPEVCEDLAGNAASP

CCCCC(CC)CO (stereo not drawn)
not listed: [20]
inactive: all other assays above

CC(C)(O)c1ccc(CNC(=O)c2cccnc2Oc2ccc(F)cc2)cc1
not listed: [9] | [12]
inactive: all other assays above

Cc1ccc(C(C)(C)C)c(O)c1
active: [1] 23.3 µM | [2] 34.5 µM | [4] 34.7 µM | [16] 31.3 µM
not listed: [20]
inactive: all other assays above

O=C(O)c1cccnc1
not listed: [9] | [18]
inactive: all other assays above

CCCCOC(=O)CCCCC(=O)OCCCC
inactive: all assays above

COc1ccc(OC(F)(F)F)cc1CN[C@H]1CCCN[C@H]1c1ccccc1
active: [2] 9.58 µM | [4] 20 µM | [6] 32.8 µM | [10] 15 µM | [12] 3.29 µM | [14] 14.3 µM | [16] 17.8 µM | [17] 20 µM
not listed: [20]
inactive: all other assays above

CC(=O)O[C@]1(C(C)=O)CC[C@H]2[C@@H]3C=C(Cl)C4=CC(=O)[C@@H]5C[C@@H]5[C@]4(C)[C@H]3CC[C@@]21C
active: [3] 32.8 µM | [6] 33.4 µM | [9] 148 µM | [10] 29.8 µM | [11] 4.91 µM | [17] 14.7 µM | [19] 19.3 µM
inactive: [1] | [20] | [2] | [4] | [5] | [7] | [8] | [9] | [13] | [14] | [15] | [16]

CN(C)C(=O)NC1(c2ccccc2)CCN(CCC[C@]2(c3ccc(Cl)c(Cl)c3)CCCN(C(=O)c3ccccc3)C2)CC1
active: [1] 4.3 µM | [4] 7.06 µM | [7] 7.16 µM | [10] 6.65 µM | [12] 9.81 µM
not listed: [9]
inactive: all other assays above

C/C=C/C=C/C(=O)O
active: [1] 41.5 µM
not listed: [9] | [18]
inactive: all other assays above

CCCCCCCC(=O)OC
not listed: [18]
inactive: all other assays above

O=C1O[C@H]([C@H](O)CO)C(O)=C1O
not listed: [9]
inactive: all other assays above

CC(=O)O
not listed: [9] | [12] | [18]
inactive: all other assays above

NC=O
inactive: all assays above

NC1CCCCC1
not listed: [18]
inactive: all other assays above
